In PubChem BioAssay (Tox21):
Results filed as inconclusive are left out. Active and inactive are the calls of the source. Unless noted, calls follow the shape of the dose curve; as a rule, active = well fitted curve in the direction sought with a large enough effect in the repeat runs; inconclusive = weak or mixed curves; inactive = no such curve, though single readings can be large; an effect the other way counts as inactive or inconclusive.

Legend:
[1] = target: Estrogen receptor beta (Homo sapiens) (UniProt Q92731); assay: qHTS assay to identify small molecule agonists of the estrogen receptor beta (ER-beta) signaling pathway (AID 1259377; active = well fitted activation curve with a large enough effect in the signal ratio in the repeat runs, not every such curve was filed as active; the % refers to the signal ratio)
Chain of Estrogen receptor beta (Homo sapiens) (Q92731 whole entry, looked up): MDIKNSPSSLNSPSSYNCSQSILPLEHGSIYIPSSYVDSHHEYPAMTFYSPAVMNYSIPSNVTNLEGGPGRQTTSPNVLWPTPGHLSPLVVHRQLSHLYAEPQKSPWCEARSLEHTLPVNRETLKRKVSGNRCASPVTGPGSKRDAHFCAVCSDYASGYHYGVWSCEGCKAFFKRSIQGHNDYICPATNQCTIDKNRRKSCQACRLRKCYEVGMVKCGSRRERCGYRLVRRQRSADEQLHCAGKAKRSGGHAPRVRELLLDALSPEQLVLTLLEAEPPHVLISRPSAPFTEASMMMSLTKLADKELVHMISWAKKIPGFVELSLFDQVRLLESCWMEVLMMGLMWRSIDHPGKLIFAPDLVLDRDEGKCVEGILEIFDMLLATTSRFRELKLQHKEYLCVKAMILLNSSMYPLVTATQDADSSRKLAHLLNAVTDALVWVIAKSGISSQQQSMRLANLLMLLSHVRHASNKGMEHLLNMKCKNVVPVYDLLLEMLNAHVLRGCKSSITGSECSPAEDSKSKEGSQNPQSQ
How it was run: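 Reporter cells (HEK293T, ER-beta-UAS-bla) receive compounds or DMSO after a 6 hr pre-incubation. They then incubate 16 hr at 37C/5% CO2, and fluorescence from LiveBLAzer B/G substrate is measured after 2 hours at room temperature.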

[2] = qHTS assay to identify small molecule agonists of the androgen receptor (AR) signaling pathway in the presence of an antagonist - cell viability counter screen (AID 1259379);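 also: MDA-kb2 human breast cancer cells carrying an MMTV luciferase reporter; series mostly up to about 92 µM; nearly all actives have a fitted effect of over 25% in size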
How it was run: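 Seed MDA-kb2 at 3,000 cells/well; incubate 5 hr, 37C, 0% CO2. Add nilutamide to 3.0uM final, then pin compounds at 15 concentrations. Incubate 16 hr. Add CellTiter-Fluor at 15 hr, read fluorescence after 1 hr.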

[3] = qHTS assay to identify small molecule agonists of the estrogen receptor beta (ER-beta) signaling pathway - cell viability counter screen (AID 1259380); also: nearly all actives have a fitted effect of over 30% in size
How it was run: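 CellTiter-Glo read, 30 min RT, same wells as bla assay; cells ER-beta-UAS-bla HEK293T; 16 hr compound, 37C; medium 2% charcoal-stripped FBS.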

[4] = qHTS assay to identify small molecule antagonists of the estrogen receptor beta (ER-beta) signaling pathway - cell viability counter screen (AID 1259382);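 also: HEK293T cells carrying ER-beta-UAS-bla reporter stimulated with estradiol; series mostly up to about 92 µM; nearly all actives have a fitted effect of over 55% in size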
How it was run: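 In this multiplexed counter screen, cells were seeded at 2,000 per well in medium with 2% charcoal-stripped FBS and incubated 6 hr before compound and 1nM final E2 were added. Sixteen hours later, ATP-based luminescence reported viability.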

[5] = target: Estrogen receptor (Homo sapiens) (UniProt P03372); assay: qHTS assay to identify small molecule agonists of the estrogen receptor alpha (ER-alpha) signaling pathway in the presence of an antagonist (AID 1259383; calls by dose curve; also: top concentration of the series differs between compounds; nearly all actives have a fitted effect of over 15% in size)
Chain of Estrogen receptor (Homo sapiens) (P03372 whole entry, looked up): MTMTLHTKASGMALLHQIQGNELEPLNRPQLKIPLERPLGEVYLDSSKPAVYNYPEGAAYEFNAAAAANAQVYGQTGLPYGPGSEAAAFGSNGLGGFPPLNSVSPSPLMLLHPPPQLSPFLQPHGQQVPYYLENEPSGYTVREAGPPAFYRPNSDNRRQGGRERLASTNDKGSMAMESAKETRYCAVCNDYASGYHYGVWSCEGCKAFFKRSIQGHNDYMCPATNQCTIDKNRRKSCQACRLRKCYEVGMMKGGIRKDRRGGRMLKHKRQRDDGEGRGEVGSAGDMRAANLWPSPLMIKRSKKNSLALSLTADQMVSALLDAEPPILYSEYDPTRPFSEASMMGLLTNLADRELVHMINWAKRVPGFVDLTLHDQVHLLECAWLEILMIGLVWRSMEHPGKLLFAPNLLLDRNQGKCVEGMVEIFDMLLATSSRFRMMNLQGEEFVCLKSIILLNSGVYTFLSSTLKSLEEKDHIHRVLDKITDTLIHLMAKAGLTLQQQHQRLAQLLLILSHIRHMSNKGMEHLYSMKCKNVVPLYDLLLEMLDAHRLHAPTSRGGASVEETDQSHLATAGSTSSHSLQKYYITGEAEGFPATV
How it was run: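 Stably transfected VM7Luc4E2 reporter cells, kept 5 days in charcoal-stripped serum, received ICI-182,780 at 10.0nM final before compound addition. Following 22hr incubation at 37C and 5% CO2, luciferase signal was read by luminescence.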

[6] = qHTS assay to identify small molecule agonists or antagonists of the thyroid stimulating hormone receptor (TSHR) signaling pathway - wild type cell line counter screen (AID 1259384; calls by dose curve)
How it was run: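 Counter screen in untransfected Hek293: compounds (15-point titration, triplicate) plus phosphodiesterase inhibitor Ro20-1724 added after 18 h plating; 30 min RT. Intracellular cAMP via competitive d2/cryptate immunoassay, 1 h incubation.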

[7] = target: Thyrotropin receptor (Homo sapiens) (UniProt P16473); assay: qHTS assay to identify small molecule antagonists of the thyroid stimulating hormone receptor (TSHR) signaling pathway (AID 1259385; calls by dose curve; also: nearly all actives have a fitted effect of over 20% in size)
Chain of Thyrotropin receptor (Homo sapiens) (P16473 whole entry, looked up): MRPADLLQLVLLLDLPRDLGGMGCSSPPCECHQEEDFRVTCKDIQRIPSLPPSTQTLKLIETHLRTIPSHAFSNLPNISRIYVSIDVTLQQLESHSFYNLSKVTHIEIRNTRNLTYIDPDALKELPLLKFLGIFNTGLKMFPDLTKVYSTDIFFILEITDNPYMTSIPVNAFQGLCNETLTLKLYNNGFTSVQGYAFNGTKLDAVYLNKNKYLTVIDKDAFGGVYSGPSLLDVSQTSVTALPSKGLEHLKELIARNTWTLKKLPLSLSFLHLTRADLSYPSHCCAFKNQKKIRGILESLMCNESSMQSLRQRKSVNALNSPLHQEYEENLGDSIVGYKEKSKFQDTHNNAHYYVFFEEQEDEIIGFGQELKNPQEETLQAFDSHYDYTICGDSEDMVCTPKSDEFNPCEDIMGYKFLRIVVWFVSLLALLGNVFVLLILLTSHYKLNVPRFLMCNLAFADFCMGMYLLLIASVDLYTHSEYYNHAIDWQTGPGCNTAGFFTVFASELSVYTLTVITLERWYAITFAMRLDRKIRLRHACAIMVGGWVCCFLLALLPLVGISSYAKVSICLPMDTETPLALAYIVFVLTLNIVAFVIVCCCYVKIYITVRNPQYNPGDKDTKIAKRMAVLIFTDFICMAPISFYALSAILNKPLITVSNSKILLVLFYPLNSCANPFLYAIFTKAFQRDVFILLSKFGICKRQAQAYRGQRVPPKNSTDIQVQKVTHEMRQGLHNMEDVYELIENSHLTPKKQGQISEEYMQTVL
How it was run: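 Antagonist mode: compound-treated TSHR-expressing HEK293 cells were stimulated with 1.5 ng/mL TSH (final) in presence of Ro20-1724 for 30 min at RT. HTRF cAMP detection after 1 h; each compound tested at 15 concentrations, triplicate.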

[8] = target: Progesterone receptor (Homo sapiens) (UniProt P06401); assay: qHTS assay to identify small molecule agonists of the progesterone receptor (PR) signaling pathway (AID 1346784; calls by dose curve; also: nearly all actives have a fitted effect of over 30% in size)
Chain of Progesterone receptor (Homo sapiens) (P06401 whole entry, looked up): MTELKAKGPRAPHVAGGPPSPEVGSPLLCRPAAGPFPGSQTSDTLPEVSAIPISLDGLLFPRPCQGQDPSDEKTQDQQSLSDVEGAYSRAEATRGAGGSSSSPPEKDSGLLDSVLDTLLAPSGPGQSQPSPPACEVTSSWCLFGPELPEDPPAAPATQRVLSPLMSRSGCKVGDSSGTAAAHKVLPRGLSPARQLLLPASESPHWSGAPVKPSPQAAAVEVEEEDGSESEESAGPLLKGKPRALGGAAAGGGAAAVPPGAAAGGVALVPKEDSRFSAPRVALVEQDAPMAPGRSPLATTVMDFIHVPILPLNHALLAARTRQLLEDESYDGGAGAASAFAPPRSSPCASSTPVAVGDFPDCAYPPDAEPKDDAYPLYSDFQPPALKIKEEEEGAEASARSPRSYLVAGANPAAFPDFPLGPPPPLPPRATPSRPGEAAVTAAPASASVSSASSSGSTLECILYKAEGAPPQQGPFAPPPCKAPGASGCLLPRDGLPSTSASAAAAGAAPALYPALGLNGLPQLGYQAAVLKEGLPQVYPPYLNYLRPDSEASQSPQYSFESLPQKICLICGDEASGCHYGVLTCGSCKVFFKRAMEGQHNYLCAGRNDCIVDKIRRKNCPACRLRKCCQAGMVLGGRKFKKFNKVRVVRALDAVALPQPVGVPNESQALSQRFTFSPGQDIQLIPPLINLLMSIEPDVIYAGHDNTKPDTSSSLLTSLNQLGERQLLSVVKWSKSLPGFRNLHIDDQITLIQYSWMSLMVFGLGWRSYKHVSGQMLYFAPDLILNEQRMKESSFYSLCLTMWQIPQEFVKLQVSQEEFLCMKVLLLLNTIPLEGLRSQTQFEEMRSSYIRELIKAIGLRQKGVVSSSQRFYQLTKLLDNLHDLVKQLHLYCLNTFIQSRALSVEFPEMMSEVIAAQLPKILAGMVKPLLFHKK
How it was run: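 Reporter assay, GripTite PR-UAS-bla HEK 293T cells: 16 hr exposure to DMSO-dissolved compounds at 37C, 5% CO2, in steroid-depleted (2% charcoal-stripped FBS) medium; beta-lactamase measured by FRET fluorescence.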

[9] = target: Progesterone receptor (Homo sapiens) (UniProt P06401); assay: qHTS assay to identify small molecule antagonists of the progesterone receptor (PR) signaling pathway (AID 1346795; active = well fitted inhibition curve with a large enough effect in the signal ratio in the repeat runs, not every such curve was filed as active; the % refers to the signal ratio)
How it was run: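 Stimulus R5020 at 1 nM final; cells HEK293T PR-UAS-bla; medium with 2% charcoal-stripped FBS; compound exposure 16 hr at 37C, 5% CO2; detection by FRET beta-lactamase substrate, 2 hr, room temperature.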

[10] = qHTS assay to identify small molecule antagonists of the progesterone receptor (PR) signaling pathway - cell viability counter screen (AID 1346798); also: series mostly up to about 92 µM; nearly all actives have a fitted effect of over 50% in size
How it was run: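 In the same plates used for the beta-lactamase readout, cell viability of compound- and R5020-treated PR-UAS-bla HEK293T cells (16 hr, 37C) was assessed by CellTiter-Glo luminescence.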

[11] = qHTS assay to identify small molecule antagonists of the TGF-beta/Smad signaling pathway - cell viability counter screen (AID 1346824); also: nearly all actives have a fitted effect of over 50% in size
How it was run: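 Cytotoxicity counter-screen run in the same wells as the beta-lactamase Smad reporter read: CellTiter-Glo luminescence after 30 min at room temperature. HEK 293T SBE-bla cells had 5 hr compound exposure at 37 C with TGF-beta1 (0.25 ng/mL stock).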

[12] = qHTS assay to identify small molecule agonists of the TGF-beta/Smad signaling pathway - cell viability counter screen (AID 1346829); also: top concentration of the series differs between compounds; nearly all actives have a fitted effect of over 45% in size
How it was run: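 Tox21 qHTS format: SBE-bla HEK 293T cells treated with DMSO-dissolved compounds for 5 hr; CellTiter-Glo luminescence after 30 min at room temperature.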

[13] = qHTS assay to identify small molecule agonists of the TGF-beta/Smad signaling pathway (AID 1346859; active = well fitted activation curve with a large enough effect in the signal ratio in the repeat runs, not every such curve was filed as active; the % refers to the signal ratio; also: series mostly up to about 77 µM)
How it was run: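 Screening used HEK 293T SBE-bla cells at 4,000/well. Test agents: 5 hr, 37 C. Detection: FRET substrate, 2 hr RT, then excitation 405 nm with emissions at 460 and 530 nm.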

[14] = target: Thyrotropin-releasing hormone receptor (Homo sapiens) (UniProt P34981); assay: qHTS assay to identify small molecule antagonists of the thyrotropin-releasing hormone receptor (TRHR) signaling pathway (AID 1346877; active = well fitted inhibition curve with a large enough effect in the repeat runs, not every such curve was filed as active; also: series mostly up to about 51 µM)
Chain of Thyrotropin-releasing hormone receptor (Homo sapiens) (P34981 whole entry, looked up): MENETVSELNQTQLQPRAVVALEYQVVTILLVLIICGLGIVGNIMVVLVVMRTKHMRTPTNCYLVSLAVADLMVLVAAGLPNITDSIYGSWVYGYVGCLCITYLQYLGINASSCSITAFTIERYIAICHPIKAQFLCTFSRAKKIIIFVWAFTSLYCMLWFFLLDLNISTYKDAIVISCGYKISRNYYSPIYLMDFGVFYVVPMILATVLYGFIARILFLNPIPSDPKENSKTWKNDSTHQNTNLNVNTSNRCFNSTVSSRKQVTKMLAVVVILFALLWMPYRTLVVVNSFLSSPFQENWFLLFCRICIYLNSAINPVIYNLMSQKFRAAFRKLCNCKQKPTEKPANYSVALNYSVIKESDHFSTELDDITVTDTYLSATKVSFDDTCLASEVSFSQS
How it was run: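 Following an 18 h incubation at 37 °C and a 2 h calcium dye load, TRHR-HEK293 cells were exposed to compound (5 min, room temperature) and challenged with TRH, 1 nM final.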

[15] = qHTS assay to identify small molecule antagonists of the sonic hedgehog signaling (Shh) pathway (AID 1259369; calls by dose curve; also: nearly all actives have a fitted effect of over 45% in size)
How it was run: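 For antagonist detection, the reporter line received test compounds together with conditioned medium, incubated 24hr at 37 C, 5% CO2, then luminescence was recorded following 30min room-temperature luciferase reagent incubation.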

[16] = qHTS assay to identify small molecule agonists of the estrogen receptor alpha (ER-alpha) signaling pathway in the presence of an antagonist - cell viability counter screen (AID 1259386);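 also: series mostly up to about 92 µM; cells exposed to compounds for 22 h at 37 °C before the viability read; nearly all actives have a fitted effect of over 30% in size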
How it was run: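 Viability counter screen using VM7Luc4E2 (full-length ER-alpha, four ERE-luciferase). The cells were treated with compounds alongside ICI-182,780 10.0nM for 22hr, and live-cell protease fluorescence was quantified with CellTiter-Fluor.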

[17] = target: Estrogen receptor beta (Homo sapiens) (UniProt Q92731); assay: qHTS assay to identify small molecule antagonists of the estrogen receptor beta (ER-beta) signaling pathway (AID 1259378; active = well fitted inhibition curve with a large enough effect in the signal ratio in the repeat runs, not every such curve was filed as active; the % refers to the signal ratio)
How it was run: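 Antagonist mode: compounds added to beta-lactamase reporter HEK293T ER-beta-UAS cells stimulated with E2 (1nM final), 16 hr at 37C. LiveBLAzer B/G FRET substrate, 2 hours room temperature, fluorescence read-out.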

[18] = qHTS assay to identify small molecule agonists of the progesterone receptor (PR) signaling pathway - cell viability counter screen (AID 1346799; calls by dose curve; also: nearly all actives have a fitted effect of over 45% in size)
How it was run: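 Multiplexed viability read: CellTiter-Glo luminescence, 30 min RT, following LiveBLAzer FRET measurement on PR-UAS-bla HEK293T cells exposed to compounds 16 hr.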

Measured: Potency

COc1nc(C)nc(N)n1
inactive: [1] | [2] | [3] | [4] | [5] | [6] | [7] | [8] | [9] | [10] | [11] | [12] | [13] | [14]

Nc1cc(C(Cl)=C(Cl)Cl)c(S(N)(=O)=O)cc1S(N)(=O)=O
inactive: [15] | [1] | [2] | [4] | [5] | [6] | [7] | [16] | [8] | [9] | [10] | [11] | [13] | [14]

Nc1[nH]c(=O)ncc1F
inactive: [15] | [1] | [17] | [2] | [4] | [5] | [8] | [9] | [10] | [18] | [11] | [12] | [13]

COCCOC(=O)CC#N
inactive: [15] | [1] | [2] | [3] | [4] | [5] | [6] | [7] | [16] | [8] | [9] | [10] | [18] | [11] | [12] | [13] | [14]

OC/C=C/c1ccccc1
inactive: [15] | [2] | [3] | [4] | [16] | [8] | [9] | [10] | [18] | [11] | [13]

C=C(C)[C@H]1CC=C(C)CC1
inactive: [2] | [3] | [4] | [5] | [16] | [8] | [9] | [10] | [11] | [12] | [13]

CC12CCC(CC1=O)C2(C)C (stereo not given)
inactive: [15] | [1] | [17] | [2] | [3] | [5] | [6] | [7] | [8] | [9] | [10] | [18] | [11] | [12] | [13] | [14]

[O-][N+](=Nc1ccccc1)c1ccccc1
inactive: [1] | [17] | [2] | [3] | [5] | [6] | [8] | [9] | [10] | [18] | [11] | [12] | [13] | [14]

NC(=O)CCCCC1CCSS1 (stereo not given)
inactive: [15] | [2] | [3] | [4] | [5] | [6] | [7] | [16] | [8] | [9] | [10] | [18] | [11] | [13] | [14]
